Source: PubChem
VLA-4 inh: inhibition in a human VLA-4 binding assay; P13612; VLA-4 expressing cells, ligand binding flow cytometry; inhibition, % (about 7 µM as worked out from the volumes in the protocol); 330,000 tested, 0.2% active
Target sequence (P13612 whole entry, looked up): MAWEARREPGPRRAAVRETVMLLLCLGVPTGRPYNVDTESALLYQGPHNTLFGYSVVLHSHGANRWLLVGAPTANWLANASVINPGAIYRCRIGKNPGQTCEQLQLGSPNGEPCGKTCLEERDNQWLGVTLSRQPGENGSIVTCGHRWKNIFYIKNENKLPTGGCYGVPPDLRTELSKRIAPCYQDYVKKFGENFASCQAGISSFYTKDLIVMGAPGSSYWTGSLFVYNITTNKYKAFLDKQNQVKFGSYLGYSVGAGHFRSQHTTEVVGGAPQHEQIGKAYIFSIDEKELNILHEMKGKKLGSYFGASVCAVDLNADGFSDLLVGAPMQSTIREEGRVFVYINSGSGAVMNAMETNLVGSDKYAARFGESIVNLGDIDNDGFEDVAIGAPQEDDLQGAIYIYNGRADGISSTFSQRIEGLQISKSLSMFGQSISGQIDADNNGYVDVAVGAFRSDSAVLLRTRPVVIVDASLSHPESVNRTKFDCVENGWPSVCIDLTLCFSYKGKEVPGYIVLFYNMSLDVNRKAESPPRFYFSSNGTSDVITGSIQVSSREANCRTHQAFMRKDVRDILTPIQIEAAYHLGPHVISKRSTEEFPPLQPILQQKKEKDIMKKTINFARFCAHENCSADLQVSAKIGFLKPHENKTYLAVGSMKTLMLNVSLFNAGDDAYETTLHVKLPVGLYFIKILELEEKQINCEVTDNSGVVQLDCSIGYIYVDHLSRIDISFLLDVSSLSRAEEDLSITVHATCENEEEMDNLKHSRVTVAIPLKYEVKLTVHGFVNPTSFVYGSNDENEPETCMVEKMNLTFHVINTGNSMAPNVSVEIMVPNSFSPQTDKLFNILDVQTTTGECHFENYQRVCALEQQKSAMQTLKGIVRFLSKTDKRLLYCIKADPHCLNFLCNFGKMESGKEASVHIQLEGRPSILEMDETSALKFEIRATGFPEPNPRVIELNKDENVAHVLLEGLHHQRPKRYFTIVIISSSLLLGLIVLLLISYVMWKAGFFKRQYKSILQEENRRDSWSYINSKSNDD
LANA-H2B inh: blocks KSHV LANA binding to histone H2A/H2B | cell-free LANA-H2A/H2B peptide, fluorescence polarization | inhibition, % (no concentration beside the values) | 320,000 tested, 0.6% active | AID 2629; in the data active = inhibition mostly above about 10%, no sharp cut-off; inactive = mostly below about 6.7%
HDAC3 inh: blocks human histone deacetylase 3; inhibition, % at 8.3 µM; AID 2718; recombinant HDAC3, fluorogenic peptide/trypsin coupled, fluorescence; 320,000 tested, 0.15% active; in the data active = inhibition above about 26%, passing the limit was not always enough
PKD1 inh: blocks activity of human protein kinase D1. Q15139. PKD1 kinase fluorescence polarization assay. inhibition, % (test concentration not listed). 200,000 tested, 0.056% active
DSG3 Ab inh: inhibitors of pemphigus antibody binding to human desmoglein-3 | binding (percent of control), % at 10 µM | P32926 | 310,000 tested, 0.48% active | DSG3-coupled beads, scFv-anti-DSG3-GFP binding, flow cytometry; active compounds read low;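 active = binding more than 3 SD below its plate's average and above zero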;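 note: hits lower antibody fragment binding to DSG3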
GRK2 aptamer HTS: inhibitors of human GRK2 displacing RNA aptamer. 330,000 tested, 0.59% active. bead flow cytometry, FAM-aptamer displacement from GRK2. inhibition of aptamer binding, % at 10 µM;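 active = inhibition of aptamer binding above 40%, roughly 3 SD of noise, on plates passing a quality check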;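 note: median bead fluorescence of bound FAM aptamer so fluorescent compounds give negative values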
Active calls of the source: *; u = inconclusive; x = not tested or not shown; ! = not confirmed by another sample. Sampled rows, rich in hits. Any-hit rate of the full collection: about 1.8%. Cut-off read from the data, not from the text of the source, unless noted: active = inhibition above about 50%; inactive = the rest.

SMILES	VLA-4 inh	LANA-H2B inh	HDAC3 inh	PKD1 inh	DSG3 Ab inh	GRK2 aptamer HTS
COC(=O)C=C1CCC2C3CCC4=CC(=O)CCC4(C)C3C(=O)CC12C (centres undefined)	x	x	x	x	89	x
Cn1cc(/C=N/NC(=O)c2cccc([N+](=O)[O-])c2)c2ccccc21	4	1	-3	5	25*	0
CC1Cc2ccccc2N1C(=O)CSc1ncccn1 (centres undefined)	-13	30*	9	x	124	0
O=C(Cc1ccccc1)Nc1ccc(NC(=O)c2cccs2)cc1Cl	5	3	0	-7	72*	0
Cc1nc2nc[nH]n2c(=O)c1CCOC(=O)c1ccccc1F	-9	10*	1	-4	77	12
Cc1sc2ncn(CC(=O)Nc3c(F)cccc3F)c(=O)c2c1S(=O)(=O)N1CCC(C)CC1	-12	0	-5	-1	55*	0
Cc1cccc(C)c1NC(=S)N(Cc1ccccc1)Cc1cccs1	10	0	0	7	105	1
COc1ccc(-c2cn3c(C)c(C(=O)NC(C)(C)C)sc3n2)cc1	0	-3	-3	x	109	0
COc1ccc(S(=O)(=O)N2CCC(Nc3ccccc3Cl)CC2)cc1	8	38*	-8	x	120	2
COc1ccc(C(=O)Nc2ccc3c(c2)C(=O)c2ccccc2C3=O)cc1OC	-1	-1	0	-6	72*	0
C=C(C)COc1ccc(-c2nc(N)ncc2Oc2ccccc2OC)c(O)c1	10	0	30*	-2	100	0
Cc1sc2ncn(CC(=O)N3CCCCC3)c(=O)c2c1C	-47	-4	u	9	98	2
O=C(O)c1cccc2cccc(-c3c4ccc(=O)c(O)c-4oc4c(O)c(O)ccc34)c12	x	x	x	x	13*	x
COC(=O)CNC(=O)COC(=O)/C=C/c1ccccc1[N+](=O)[O-]	0	-1	2	1	103	0
CCOC(=O)C1(Cc2ccccc2)C(=O)Nc2ccccc21 (centres undefined)	4	3	-6	x	102	1
Cc1nn(C)cc1S(=O)(=O)NCc1ccc2c(c1)OCO2	-2	1	-8	x	x	2
COc1ccc(C2(CNC(=O)/C=C\c3ccco3)CCCC2)cc1OC	1	-1	0	6	99	48*
O=C(O)CCCN1C(=O)/C(=C/c2ccc(-c3nc4ccccc4s3)o2)SC1=S	3	-14	6	1	89*	7
Cc1onc(-c2c(F)cccc2Cl)c1C(=O)OCC(=O)c1c[nH]c2ccccc12	-4	29*	4	x	103	6
O=C(CSc1ccc(Cl)cc1)c1ccco1	12	2	5	1	93	58*
CCCCC(=O)/C=C/n1c(=S)oc2ccccc21	0	-1	1	-4	98	1
Cn1nnnc1Sc1ccc(C(=O)O)cc1[N+](=O)[O-]	24	4	x	x	101	4
CC(C)C[C@@]12C(=O)N(c3cccc(Br)c3)C(=O)N1[C@H](c1ccc(F)cc1)[C@@H]1C(=O)N(C3CCCCC3)C(=O)[C@@H]12	19	-1	4	x	97	1
N#C/C(=C/c1ccc(-c2ccc([N+](=O)[O-])cc2)o1)C(=O)Nc1nc(-c2cccs2)cs1	x	x	x	x	74*	x
CCOc1cc(NC(=O)c2ccccn2)c(OCC)cc1NC(=O)c1cccc(C)c1	6	3	3	-2	74*	1
SMILES	VLA-4 inh	LANA-H2B inh	HDAC3 inh	PKD1 inh	DSG3 Ab inh	GRK2 aptamer HTS
CC1CCCC(NC(=O)COC(=O)CCC2CCCC2)C1C (centres undefined)	9	0	2	-2	45*	1
COCC(C)NC(=O)c1ccc(CN2CCc3ccccc3C2)cc1 (centres undefined)	-6	31*	2	-6	83	0
CC(C)c1ccc(N(CC(=O)NCc2ccc(F)cc2)C(=O)c2csnn2)cc1	-5	6	6	1	103	2
CCOC(=O)c1[nH]c2cc3c(cc2c1CCCN1C(=O)c2ccccc2C1=O)OCCO3	-6	0	1	-2	-29*	0
CCOC(=O)c1[nH]c2ccccc2c1CCCN1C(=O)c2ccccc2C1=O	-1	-2	15	3	x	1
O=C(COC(=O)c1cc(Cl)ccc1O)c1ccc2c(c1)OCO2	-2	-1	7	x	95	1
Cc1coc2cc3oc(=O)c(CCC(=O)N4CCC(C(=O)O)(c5ccccc5)CC4)c(C)c3cc12	-3	1	-4	x	100	0
COc1cc(C(C#N)N2N=C(c3ccccc3)CC2c2ccccc2)ccc1O (centres undefined)	-5	0	-3	-14	102	0
O=C(Nc1ccc(-c2cn3c(n2)SCC3)cc1)c1ccc2c(c1)OCO2	-9	-2	-11	-3	83*	4
COCCN(C(=O)CSc1nc(N)cc(=O)[nH]1)c1c(N)n(Cc2ccccc2)c(=O)[nH]c1=O	2	4	-14	x	105	2
CSc1nc(-c2ccco2)nn1C(=O)c1ccco1	12	-5	72*	-13	105	0
COc1ccc(-c2cc(C(=O)N3CC4(C)CC3CC(C)(C)C4)no2)cc1 (centres undefined)	-4	-10	2	0	102	3
O=C(NC1(Cc2ccccc2)CCN(Cc2ccc(-c3ccccc3)cc2)C1=O)c1ccccc1 (centres undefined)	-9	-4	-2	x	102	2
COc1ccc(-c2nc3c(=O)n(C)c(=O)[nH]c3n2CCc2ccccc2)cc1	-6	20*!	-14	-4	111	2
CCOc1cc(C(=S)N2CCCC2)ccc1OCc1ccccc1	2	9.2*	3	x	112	1
COc1cccc(N=Cc2ccc(O)cc2O)c1	-1	0	-1	13	85*	0
CCCC(=O)Oc1ccc(N(C(=O)CCC)S(=O)(=O)c2cccs2)cc1	10	0	56*	-5	104	4
COc1ccc(OC)c(S(=O)(=O)N2CCN(c3ccccc3)CC2)c1	9	6	0	x	112	0
CCOc1ccc2c(c1)c1nc3ccccc3nc1n2C	7	39*	0	x	118	2
Cc1[nH]n(C2=NCCS2)c(=O)c1N=Nc1ccccc1	-3	-3	60*	-2	83	0
Cc1ccc(C)c(NC(=O)CN(C)C(=O)c2cc(-c3cccs3)nn2-c2ccccc2)c1	-11	-1	1	x	x	2
COc1ccc(Cn2c(=O)sc3ccccc32)cc1	11	4	12	-7	x	3
COc1ccc(C(C)NC(=O)c2ccncc2)cc1OC (centres undefined)	2	2	-3	x	105	0
CC(C)OCCCNC(=O)c1ccc(NC(=O)C2=CSCCO2)cc1	8	-8	8	x	101	1
CC(Cl)C(=O)NN=C(c1ccccc1)c1ccccc1 (centres undefined)	-6	1	x	-8	97	0
